PubChem BioAssay (NCATS)
Unmarked numbers belong to inactive results. Inconclusive results are not listed. Active and inactive are the calls of the source. Unless noted, calls follow the shape of the dose curve; as a rule, active = well fitted curve in either direction with a large enough effect (not every such curve was filed as active); inconclusive = small, poorly fitted or top-dose-only effect, or another doubt; inactive = flat fitted curve, though single readings scatter.

Columns and labels:
[1] = biological target: Lysosomal acid glucosylceramidase (Homo sapiens) (UniProt P04062); assay: Glucocerebrosidase-p2 (AID 348; in the data active = potency below about 10 µM; also: potency is read from the fitted curve at half-maximal effect); settings: purified GBA, blue fluorogenic substrate, 40 min
Lysosomal acid glucosylceramidase (Homo sapiens), sequence (P04062 whole entry, looked up): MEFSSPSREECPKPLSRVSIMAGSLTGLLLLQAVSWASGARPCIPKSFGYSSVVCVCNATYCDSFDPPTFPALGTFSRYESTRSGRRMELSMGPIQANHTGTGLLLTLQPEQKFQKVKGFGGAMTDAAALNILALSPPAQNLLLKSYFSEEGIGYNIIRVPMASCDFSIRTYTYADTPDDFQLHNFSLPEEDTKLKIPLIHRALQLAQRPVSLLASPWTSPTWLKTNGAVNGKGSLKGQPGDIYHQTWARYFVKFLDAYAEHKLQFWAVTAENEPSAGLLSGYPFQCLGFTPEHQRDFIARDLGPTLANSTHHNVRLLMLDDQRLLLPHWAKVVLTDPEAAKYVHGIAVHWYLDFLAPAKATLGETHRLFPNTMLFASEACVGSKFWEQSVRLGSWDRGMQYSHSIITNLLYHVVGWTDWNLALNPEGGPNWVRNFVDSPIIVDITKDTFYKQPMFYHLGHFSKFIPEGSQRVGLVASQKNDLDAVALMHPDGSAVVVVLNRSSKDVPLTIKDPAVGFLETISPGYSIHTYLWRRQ
How it was run: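 Normal human glucocerebrosidase (0.2 nM) with blue fluorogenic substrate (80 uM final) in citrate/phosphate pH 5.9 with 10mM sodium taurocholate, 0.01% tween-20; 40 min RT, NaOH/glycine stop; fluorescence Ex 365/Em 440; AC50 from a titration from 0.6 nM upwards.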

[2] = AP1 Signaling Pathway (AID 357); settings: ME-180 AP-1-bla reporter, EGF-induced, beta-lactamase ratio, 5 h; at 7.69 µM (top of the series) unless noted; also: % is scaled to controls: 0 for no effect and ±100 for the full control effect
How it was run: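 ME-180 cells with beta-lactamase reporter under AP-1 response element, stimulated with EC50 EGF; compounds tested in titration series, 5 h at 37 °C. CCF4 substrate added 2.5 h at room temperature; 460/530 nm emission ratio gave %activity and AC50.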

[3] = NFAT Signaling Pathway (AID 444); settings: Jurkat NFAT-bla M1, carbachol, beta-lactamase ratio, 5 h; at 7.69 µM (top of the series) unless noted;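 also: carbachol stimulus at about its EC50 of 1 µM final; % is scaled to controls: 0 for no effect and ±100 for the full control effect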
How it was run: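 Jurkat cells carrying an NFAT-driven β-lactamase reporter and co-transfected muscarinic M1 receptor were treated with compound plus carbachol (1 uM final, an EC50 level) for 5 h at 37 °C. CCF4 loading followed for 1 h at RT; 460/530 nm ratio gave %activity.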

[4] = Stat Signaling Pathway (AID 446); settings: ME-180 (cervical carcinoma) SIE beta-lactamase reporter, IL-6 stimulated, 5 h; at 7.69 µM (top of the series) unless noted;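 also: ME-180 cervical cancer cells given 40 pM IL-6 alongside compound; SIE-controlled beta-lactamase reporter measured as 460/530 nm FRET emission ratio; % is scaled to controls: 0 for no effect and ±100 for the full control effect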
How it was run: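 Normalization used AC90 stimulation (300 pM IL-6) and AC90 inhibition (125 nM pan-JAK inhibitor at 40 pM IL-6). The underlying signal is SIE-driven beta-lactamase in ME-180 cells after 5 h IL-6 exposure with compound.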

[5] = biological target: Glucocorticoid receptor (Homo sapiens) (UniProt P04150); assay: GR-GFP Redistribution (AID 450;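 active = compounds whose dose series gives a full or clear partial fitted curve of increased nuclear translocation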; also: potency is read from the fitted curve at half-maximal effect); settings: U2OS GR-GFP nuclear translocation, laser cytometry, 2 h
Glucocorticoid receptor (Homo sapiens), sequence (P04150 whole entry, looked up, the tested form may be a part): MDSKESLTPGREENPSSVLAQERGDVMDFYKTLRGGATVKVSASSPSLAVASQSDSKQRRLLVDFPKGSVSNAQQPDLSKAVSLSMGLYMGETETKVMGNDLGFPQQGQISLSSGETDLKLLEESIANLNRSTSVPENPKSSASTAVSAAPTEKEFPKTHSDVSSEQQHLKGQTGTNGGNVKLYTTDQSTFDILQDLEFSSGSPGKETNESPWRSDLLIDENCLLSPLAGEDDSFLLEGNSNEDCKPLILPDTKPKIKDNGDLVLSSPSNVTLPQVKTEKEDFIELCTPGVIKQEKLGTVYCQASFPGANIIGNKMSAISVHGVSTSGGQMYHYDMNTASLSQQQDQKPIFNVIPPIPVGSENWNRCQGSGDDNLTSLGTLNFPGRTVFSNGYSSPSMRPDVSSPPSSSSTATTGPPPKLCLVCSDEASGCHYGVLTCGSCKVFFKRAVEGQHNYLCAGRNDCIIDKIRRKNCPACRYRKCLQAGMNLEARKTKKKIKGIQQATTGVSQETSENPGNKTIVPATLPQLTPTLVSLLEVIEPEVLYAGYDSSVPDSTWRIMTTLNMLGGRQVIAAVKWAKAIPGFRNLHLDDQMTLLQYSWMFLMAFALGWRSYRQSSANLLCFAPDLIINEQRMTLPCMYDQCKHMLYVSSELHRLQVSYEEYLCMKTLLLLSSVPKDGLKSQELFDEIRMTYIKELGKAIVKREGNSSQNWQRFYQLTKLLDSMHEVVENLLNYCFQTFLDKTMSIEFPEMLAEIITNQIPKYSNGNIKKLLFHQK

[6] = biological target: Glucocorticoid receptor (Homo sapiens) (UniProt P04150); assay: GR-EFC Redistribution (AID 451; calls by dose curve; also: potency is read from the fitted curve at half-maximal effect); settings: CHO-K1 GR-EFC translocation, beta-gal luminescence, 2 h
How it was run: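 CHO-K1 cells stably expressing nuclear-localized β-gal enzyme acceptor and GR fused C-terminally to the enzyme donor fragment; ligand-driven nuclear translocation restores β-gal by complementation. Compounds titrated up to 46 uM final, 2 h at 37 °C; luminescence read.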

[7] = biological target: Mitogen-activated protein kinase 10 (Mus musculus) (UniProt Q61831); assay: JNK3 AlphaScreen Assay (AID 530); settings: JNK3 lysate, c-Jun phosphorylation; series mostly up to 11.4 µM;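 also: kinase came from lysate of stimulated human HepG2 cells; signal reports phosphorylation of biotinylated GST-cJun 1-79 at Ser73 with 10 µM ATP; % is scaled to controls: 0 for no effect and ±100 for the full control effect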
How it was run: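 Phosphorylation of biotinylated GST-cJun(1-79) at Ser73 is measured by AlphaScreen proximity luminescence. Enzyme is JNK3 in HepG2 lysates activated with interleukin-1beta and tumor necrosis factor alpha; ATP is 10 uM final.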

[8] = biological target: 3',5'-cyclic-AMP phosphodiesterase 4B (Homo sapiens) (UniProt Q07343); assay: qHTS Assay for Inhibitors of PDE-IV (AID 607; active = well fitted activation curve with a large enough effect in the main read-out, with a control signal flat, not every such curve was filed as active; also: % of control where 0% means no effect); settings: HEK293 ACTOne CNG channel cells, membrane potential fluorescence; series mostly up to 22.9 µM
3',5'-cyclic-AMP phosphodiesterase 4B (Homo sapiens), sequence (Q07343 whole entry, looked up): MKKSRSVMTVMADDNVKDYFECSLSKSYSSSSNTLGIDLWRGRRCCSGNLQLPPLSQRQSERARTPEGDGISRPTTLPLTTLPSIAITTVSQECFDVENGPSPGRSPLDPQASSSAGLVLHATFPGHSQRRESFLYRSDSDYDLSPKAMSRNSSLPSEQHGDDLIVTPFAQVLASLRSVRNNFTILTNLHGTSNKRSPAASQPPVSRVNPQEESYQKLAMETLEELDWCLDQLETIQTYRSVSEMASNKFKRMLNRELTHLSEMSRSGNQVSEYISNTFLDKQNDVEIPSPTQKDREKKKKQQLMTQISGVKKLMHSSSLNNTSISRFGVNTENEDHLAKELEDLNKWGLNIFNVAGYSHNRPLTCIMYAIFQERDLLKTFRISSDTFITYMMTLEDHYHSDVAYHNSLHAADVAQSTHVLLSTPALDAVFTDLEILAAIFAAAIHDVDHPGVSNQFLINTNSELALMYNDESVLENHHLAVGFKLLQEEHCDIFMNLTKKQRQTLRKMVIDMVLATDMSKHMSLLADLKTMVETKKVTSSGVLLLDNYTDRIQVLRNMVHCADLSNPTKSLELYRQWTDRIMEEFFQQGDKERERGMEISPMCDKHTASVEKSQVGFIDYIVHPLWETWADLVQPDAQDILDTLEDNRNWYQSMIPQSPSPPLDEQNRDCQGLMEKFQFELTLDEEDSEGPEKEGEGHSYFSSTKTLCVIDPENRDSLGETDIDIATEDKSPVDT
How it was run: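 HEK293 ACTOne cells with CNG channel (1000/well), endogenous PDE4; membrane potential dye, compounds up to 22.9 uM final. Fluorescence Ex 535/Em 590; RO 20-1724 (100 uM final) as reference.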

[9] = biological target: ATP-dependent 6-phosphofructokinase (Trypanosoma brucei brucei) (UniProt O15648); assay: qHTS Assay to Find Inhibitors of T. brucei phosphofructokinase: hit validation (AID 492961; active = well fitted curve in the direction sought with a large enough effect; an effect the other way counts as inactive or inconclusive); settings: T. brucei PFK, ADP-Glo luminescence; series mostly up to 51.4 µM
ATP-dependent 6-phosphofructokinase (Trypanosoma brucei brucei), sequence (O15648 whole entry, looked up): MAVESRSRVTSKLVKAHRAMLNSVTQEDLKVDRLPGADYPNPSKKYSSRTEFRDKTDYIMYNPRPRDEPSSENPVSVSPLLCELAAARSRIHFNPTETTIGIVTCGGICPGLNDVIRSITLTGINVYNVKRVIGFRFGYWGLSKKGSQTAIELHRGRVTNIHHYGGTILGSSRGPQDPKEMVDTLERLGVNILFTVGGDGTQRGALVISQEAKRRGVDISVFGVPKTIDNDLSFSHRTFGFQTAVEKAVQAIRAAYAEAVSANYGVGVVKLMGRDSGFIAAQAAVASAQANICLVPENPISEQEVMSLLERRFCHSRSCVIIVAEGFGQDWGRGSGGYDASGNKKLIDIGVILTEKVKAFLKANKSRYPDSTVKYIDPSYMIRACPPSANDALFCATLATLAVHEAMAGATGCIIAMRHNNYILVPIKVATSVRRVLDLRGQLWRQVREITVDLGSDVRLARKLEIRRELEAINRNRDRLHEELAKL
How it was run: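 Reaction: 0.1 M triethanolamine pH 8.0, 5 mM MgCl2, F6P 0.5 mM, ATP 0.1 mM, PFK 1.25 nM, 45 min RT. Read-out: ADP-Glo luminescence. Analysis: concentration-response fits, classed by r2 and efficacy.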

[10] = qHTS profiling for inhibitors of Plasmodium falciparum proliferation (AID 504749; active = well fitted curve in the direction sought with a large enough effect; an effect the other way counts as inactive or inconclusive;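 also: 0% = DMSO vehicle and full inhibition = artemisinin control; nearly all actives have a fitted effect of over 60% in size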); settings: P. falciparum in erythrocytes, SYBR Green DNA, 72 h, at 28.7 µM (top of the series)
How it was run: (§1)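 Quantitative HTS: compounds pinned into medium, infected erythrocytes added (0.3% parasitemia, 2.5% hematocrit), 72 h culture at 37 C under 5% CO2. Saponin/Triton lysis with SYBR Green I, overnight RT, then fluorescence read.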

[11] = test system: AS120; assay: as above; settings: P. falciparum in erythrocytes, SYBR Green DNA, 72 h; series mostly up to 28.7 µM
How it was run: as §1

[12] = test system: ATS189; assay: as above; settings: P. falciparum in erythrocytes, SYBR Green DNA, 72 h; series mostly up to 28.7 µM
How it was run: as §1

[13] = test system: W2; assay: as above; settings: P. falciparum in erythrocytes, SYBR Green DNA, 72 h; series mostly up to 28.7 µM
How it was run: as §1

[14] = biological target: Cytochrome P450 1A2 (Homo sapiens) (UniProt P05177); assay: p450-cyp1a2 (AID 410; calls by dose curve; also: potency is read from the fitted curve at half-maximal effect;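 as to activity change, negative = inhibition: -100% = full effect of reference inhibitor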); settings: recombinant CYP1A2, luciferin-ME demethylation, luminescence; series mostly up to 11.4 µM
Cytochrome P450 1A2 (Homo sapiens), sequence (P05177 whole entry, looked up): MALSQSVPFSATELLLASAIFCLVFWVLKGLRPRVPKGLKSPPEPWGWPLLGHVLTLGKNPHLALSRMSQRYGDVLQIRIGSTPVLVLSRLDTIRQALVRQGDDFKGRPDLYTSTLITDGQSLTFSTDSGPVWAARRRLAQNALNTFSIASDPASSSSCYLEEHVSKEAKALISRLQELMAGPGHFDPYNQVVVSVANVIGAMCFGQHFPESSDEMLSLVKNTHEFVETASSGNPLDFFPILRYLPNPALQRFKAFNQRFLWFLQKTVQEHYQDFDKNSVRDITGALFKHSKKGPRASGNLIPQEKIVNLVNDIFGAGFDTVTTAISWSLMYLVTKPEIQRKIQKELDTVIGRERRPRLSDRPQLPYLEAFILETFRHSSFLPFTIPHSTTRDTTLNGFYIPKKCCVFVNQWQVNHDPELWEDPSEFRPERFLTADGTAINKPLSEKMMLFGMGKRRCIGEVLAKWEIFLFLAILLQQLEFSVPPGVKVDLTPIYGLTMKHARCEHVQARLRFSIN
How it was run: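 Luminescent demethylation readout: Luciferin-ME (100uM, equal to Km) turned over by 20nM CYP1A2 for 60 min at room temperature after NADPH regeneration addition, following 10 min compound preincubation. Normalization used 57 uM furafylline as full inhibition.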

[15] = biological target: Cytochrome P450 3A4 (Homo sapiens) (UniProt P08684); assay: qHTS Assay for Inhibitors and Substrates of Cytochrome P450 3A4 (AID 884; active = well fitted curve in the direction sought with a large enough effect; an effect the other way counts as inactive or inconclusive; also: % is scaled to controls: 0 for no effect and ±100 for the full control effect; nearly all actives have a fitted effect of over 50% in size); settings: recombinant CYP3A4, Luciferin-PPXE luminescence; series mostly up to 57.1 µM
Cytochrome P450 3A4 (Homo sapiens), sequence (P08684 whole entry, looked up): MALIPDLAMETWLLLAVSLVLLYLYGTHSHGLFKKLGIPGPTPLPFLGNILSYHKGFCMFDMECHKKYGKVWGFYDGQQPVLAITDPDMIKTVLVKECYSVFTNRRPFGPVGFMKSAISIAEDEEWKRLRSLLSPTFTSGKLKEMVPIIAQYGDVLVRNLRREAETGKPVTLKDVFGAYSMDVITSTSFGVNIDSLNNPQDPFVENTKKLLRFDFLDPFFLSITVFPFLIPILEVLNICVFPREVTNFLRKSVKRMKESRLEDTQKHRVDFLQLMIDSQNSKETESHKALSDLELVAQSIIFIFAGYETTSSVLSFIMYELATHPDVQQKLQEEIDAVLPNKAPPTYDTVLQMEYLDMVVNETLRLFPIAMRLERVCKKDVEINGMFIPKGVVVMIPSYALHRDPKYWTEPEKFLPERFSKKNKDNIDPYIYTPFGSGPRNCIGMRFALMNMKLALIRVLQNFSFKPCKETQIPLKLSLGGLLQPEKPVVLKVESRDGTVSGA
How it was run: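 Luminescent readout of luciferin produced by CYP3A4 (20 nM) dealkylation of Luciferin-PPXE, 25 uM (its KM). NADPH-driven reaction ran 60 min at RT after 10 min compound preincubation; data scaled to 57 uM ketoconazole as 100% inhibition.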

[16] = biological target: Cytochrome P450 2D6 (Homo sapiens) (UniProt P10635); assay: qHTS Assay for Inhibitors and Substrates of Cytochrome P450 2D6 (AID 891; active = well fitted curve in the direction sought with a large enough effect; an effect the other way counts as inactive or inconclusive;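 also: luciferin methyl ether substrate demethylated by CYP2D6 with NADPH regeneration; % is scaled to controls: 0 for no effect and ±100 for the full control effect; nearly all actives have a fitted effect of over 60% in size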); settings: recombinant CYP2D6, luciferin-ME EGE luminescence; series mostly up to 11.4 µM
Cytochrome P450 2D6 (Homo sapiens), sequence (P10635 whole entry, looked up): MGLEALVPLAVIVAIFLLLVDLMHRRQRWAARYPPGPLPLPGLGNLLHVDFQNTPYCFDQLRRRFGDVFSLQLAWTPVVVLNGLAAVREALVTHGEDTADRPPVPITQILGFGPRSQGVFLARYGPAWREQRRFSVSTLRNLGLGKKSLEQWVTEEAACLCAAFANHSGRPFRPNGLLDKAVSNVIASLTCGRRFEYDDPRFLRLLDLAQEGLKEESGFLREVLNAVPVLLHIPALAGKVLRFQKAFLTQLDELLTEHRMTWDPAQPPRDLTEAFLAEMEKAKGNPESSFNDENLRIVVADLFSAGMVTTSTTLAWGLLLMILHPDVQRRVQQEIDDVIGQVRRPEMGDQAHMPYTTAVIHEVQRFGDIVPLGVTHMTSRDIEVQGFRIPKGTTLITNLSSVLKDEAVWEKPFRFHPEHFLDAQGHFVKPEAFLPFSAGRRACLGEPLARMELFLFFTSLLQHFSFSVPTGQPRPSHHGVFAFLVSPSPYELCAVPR
How it was run: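 Luminescent read-out of luciferin formed by 5 nM human CYP2D6 demethylating 30 uM Luciferin-ME EGE (Km level) over 60 min at room temperature after NADPH regeneration addition. Data normalized to full inhibition by 1.43 uM quinidine.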

[17] = biological target: Cytochrome P450 2C19 (Homo sapiens) (UniProt P33261); assay: qHTS Assay for Inhibitors and Substrates of Cytochrome P450 2C19 (AID 899; active = well fitted curve in the direction sought with a large enough effect; an effect the other way counts as inactive or inconclusive; also: % is scaled to controls: 0 for no effect and ±100 for the full control effect; nearly all actives have a fitted effect of over 60% in size); settings: recombinant CYP2C19, luciferin-H EGE luminescence; series mostly up to 11.4 µM
Cytochrome P450 2C19 (Homo sapiens), sequence (P33261 whole entry, looked up): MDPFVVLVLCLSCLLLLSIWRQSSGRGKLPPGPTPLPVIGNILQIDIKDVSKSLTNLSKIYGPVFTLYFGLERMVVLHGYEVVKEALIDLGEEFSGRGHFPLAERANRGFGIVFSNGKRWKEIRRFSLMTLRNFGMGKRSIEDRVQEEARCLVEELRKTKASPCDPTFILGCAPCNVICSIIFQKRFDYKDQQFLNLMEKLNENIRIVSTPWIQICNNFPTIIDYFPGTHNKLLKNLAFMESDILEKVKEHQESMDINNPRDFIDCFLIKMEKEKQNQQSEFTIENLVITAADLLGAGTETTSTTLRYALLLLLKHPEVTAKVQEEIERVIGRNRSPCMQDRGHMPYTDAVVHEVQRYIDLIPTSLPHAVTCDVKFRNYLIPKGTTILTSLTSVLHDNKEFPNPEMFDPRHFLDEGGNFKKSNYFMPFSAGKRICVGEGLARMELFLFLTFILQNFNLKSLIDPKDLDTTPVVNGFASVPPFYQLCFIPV
How it was run: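 In 50mM KPO4, the reaction held 5nM enzyme and KM-level (10uM) Luciferin-H EGE; it ran 60 min at 37C after NADPH regeneration and a 10 min compound preincubation. Luminescence values were scaled to 57uM ketoconazole as complete inhibition.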

[18] = biological target: Cytochrome P450 2C9 (Homo sapiens) (UniProt P11712); assay: qHTS Assay for Inhibitors and Substrates of Cytochrome P450 2C9 (AID 883; active = well fitted curve in the direction sought with a large enough effect; an effect the other way counts as inactive or inconclusive; also: potency is read from the fitted curve at half-maximal effect; nearly all actives have a fitted effect of over 60% in size); settings: recombinant CYP2C9, luciferin-H luminescence, 60 min; series mostly up to 11.4 µM
How it was run: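 CYP2C9 deoxyluciferin hydroxylation, 37C, 60 min with NADPH regeneration; 10nM enzyme, 100uM Luciferin-H (KM). Glo detection reagent stopped reaction; luminescence normalized to sulphaphenazole (57uM) full inhibition.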

[19] = biological target: Cytochrome P450 3A4 (Homo sapiens) (UniProt P08684); assay: qHTS Assay for Activators of Cytochrome P450 3A4 (AID 885; active = well fitted curve in the direction sought with a large enough effect; an effect the other way counts as inactive or inconclusive; also: nearly all actives have a fitted effect of over 65% in size); settings: recombinant CYP3A4, Luciferin-PPXE luminescence, 60 min; series mostly up to 11.4 µM
How it was run: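 Human CYP3A4 dealkylates Luciferin-PPXE to luciferin, which luciferase detection converts to light. Substrate was at its KM (25uM), buffer 200mM KPO4, reaction 60 min at RT.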

## CC1(C)S[C@@H]2[C@H](NC(=O)Cc3ccccc3)C(=O)N2[C@@H]1C(=O)O
[1]
  Potency: > 11.4 µM
[2]
  activity change, negative = inhibition: 11.5%
[3]
  activity change, negative = inhibition: 4.82%
[4]
  activity, negative = inhibition: -4.4%
[5]
  Potency: > 46 µM
[6]
  Potency: > 9.22 µM
[7]
  Potency: inactive
[8]
  Potency: inactive
[9]
  outcome: inactive
[10]; parasite line A
  activity, negative = inhibition: 2.23%
[10]; parasite line B
  activity, negative = inhibition: 9.91%
[11]
  Potency: inactive
[12]
  Potency: inactive
[13]
  Potency: inactive

## OC[C@@H]1O[C@@H](n2cnc3c(SCc4ccccc4)ncnc32)[C@@H](O)[C@H]1O
[1]
  Potency: > 11.4 µM
[2]
  activity change, negative = inhibition: 3.13%
[14]
  activity change, negative = inhibition: -17.2% [at 2.29 µM]
[5]
  Potency: > 46 µM
[6]
  Potency: > 9.22 µM
[7]
  Potency: inactive
[8]
  Potency: inactive

## CSc1ncnc2c1ncn2CC(=O)[C@H]1CC[C@H]2[C@H]3CCC4=CC(=O)CC[C@@]4(C)[C@@H]3CC[C@@]12C
[1]
  Potency: > 11.4 µM
[2]
  activity change, negative = inhibition: -21.5%
[14]
  Potency: 3.98 µM (active)
[5]
  Potency: > 46 µM
[6]
  Potency: > 9.22 µM
[7]
  Potency: inactive
[8]
  Potency: inactive
[15]
  activity change, negative = inhibition: -20.1% [at 11.4 µM]
[16]
  Potency: inactive
[17]
  Potency: inactive

## C[C@H](CCC(=O)O)[C@H]1CC[C@@H]2[C@H]3[C@@H](C[C@@H](O)[C@]21C)[C@]1(C)CC[C@H](O)C[C@@H]1C[C@@H]3O
[1]
  Potency: > 11.4 µM
[2]
  activity change, negative = inhibition: 1.25%
[3]
  activity change, negative = inhibition: 14.6%
[4]
  activity, negative = inhibition: 13%
[5]
  Potency: > 46 µM
[6]
  Potency: > 9.22 µM
[7]
  Potency: inactive
[8]
  Potency: inactive
[9]
  outcome: inactive
[10]; parasite line A
  activity, negative = inhibition: -6.11%
[10]; parasite line B
  activity, negative = inhibition: -10.8%
[11]
  Potency: inactive
[12]
  Potency: inactive
[13]
  Potency: inactive

## COc1ccc(C(=O)CCN(C)C)c2ccccc12
[1]
  Potency: > 11.4 µM
[2]
  activity change, negative = inhibition: -15.5%
[14]
  Potency: 1.58 µM (active)
[5]
  Potency: > 46 µM
[6]
  Potency: > 9.22 µM
[7]
  Potency: inactive
[8]
  Potency: inactive
[18]
  Potency: 3.98 µM (active)
[19]
  Potency: inactive

## C[C@H](CCC(=O)NN)[C@@H]1CC[C@@H]2[C@H]3CC[C@H]4C[C@@H](O)CC[C@@]4(C)[C@@H]3CC[C@]21C
[1]
  Potency: > 11.4 µM
[2]
  activity change, negative = inhibition: 12.8%
[3]
  activity change, negative = inhibition: 17%
[4]
  activity, negative = inhibition: -5.92%
[5]
  Potency: > 46 µM
[6]
  Potency: > 9.22 µM
[7]
  Potency: inactive

## COc1c2c(c3c(c1CCC(=O)O)OC(C)(C)C=C3)OC(C)(C)C=C2
[1]
  Potency: > 11.4 µM
[2]
  activity change, negative = inhibition: -1.7%
[3]
  activity change, negative = inhibition: 13.1%
[4]
  activity, negative = inhibition: -3.06%
[5]
  Potency: > 46 µM
[6]
  Potency: > 9.22 µM
[7]
  Potency: inactive
